From PubChem
Marburg entry inh: inhibitors of Marburg virus binding or cell entry. 300,000 tested, 1.8% active. Potency, µM (titrated, usually from 37.8 µM), without a hit: at the top dose activity change, negative = inhibition, most hits filed as inhibitors. Marburg virus pseudotyped entry inhibition, cell reporter. AID 540276; calls by dose curve; tested in HEK293 cells; note: potency is the fitted concentration of half-maximal effect
Vaccinia mCherry: inhibitors of vaccinia virus infection (mCherry reporter signal); 310,000 tested, 0.63% active; Potency, µM (series often up to 36.5 µM), for the others: at the top dose activity change, negative = inhibition, most hits filed as inhibitors; Vaccinia virus mCherry reporter infection, fluorescence; calls by dose curve; tested in A549 cells; note: potency is the fitted concentration of half-maximal effect; nearly all actives have a fitted effect of over 35% in size
HCMV inh: inhibitors of human cytomegalovirus; HFF cells, HCMV-luciferase reporter, 72 h; hits give low values; activity change, negative = inhibition, % at 57.5 µM; 410,000 tested, 4.5% active; AID 1259415; in the data active = activity change below about -60%; inconclusive = no clear call, values can overlap the other calls; inactive = above about -39%
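Cell-based, HFFs, 1000 cells/well, 16 h 37C; cpds in DMSO + HCMV-luc, MOI 1 PFU/cell; 72 h 37C; OneGlo luminescence after 5 min RT; norm. to buffer vs Salinomycin 10uM.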
FMDV inh: blocks foot and mouth disease virus | 410,000 tested, 1.2% active | FMDV antiviral cell-based qHTS | AID 1159524 | Potency, µM (highest dose often 57.9 µM), for the others: at the top dose activity change, negative = inhibition, actives largely listed as inhibitors; calls by dose curve; tested in HEK293T cells; note: read-out not given here; potency is the fitted concentration of half-maximal effect; nearly all actives have a fitted effect of over 45% in size
VACV Venus inh: inhibitors of vaccinia virus (Venus reporter); Vaccinia virus Venus reporter expression, fluorescence; Potency, µM (titrated, usually from 36.5 µM), without a hit: top-dose activity change, negative = inhibition, hits mostly inhibitors; AID 720580; 330,000 tested, 0.46% active; calls by dose curve; tested in A549 cells; note: potency is the fitted concentration of half-maximal effect; nearly all actives have a fitted effect of over 30% in size
LASV entry inh: blocks Lassa virus binding to or entry into cells | Lassa virus pseudotype entry inhibition, cell reporter | Potency, µM (doses to about 37.9 µM), inactives show at the highest dose activity change, negative = inhibition, actives largely listed as inhibitors | 300,000 tested, 1.2% active | AID 540256; calls by dose curve; tested in HEK293 cells; note: potency is the fitted concentration of half-maximal effect; nearly all actives have a fitted effect of over 50% in size
* hit, by the source's call; [ ] = remark or other dose. Shown are actives, neighbours in structure and some others; about 6.5% of the full set was active somewhere. % is set by controls: 0 for no effect and ±100 for the full control effect.

For CCc1ccc2c(CN3CCN(S(=O)(=O)c4ccccc4F)CC3)cc(=O)oc2c1 the results were Marburg entry inh 11µM*, Vaccinia mCherry -14%, HCMV inh -3, FMDV inh inconclusive, VACV Venus inh -11% and LASV entry inh inconclusive.
For NC(N)=NN=C(c1ccc(F)cc1)c1ccc(C(F)(F)F)cc1 the results were Marburg entry inh inconclusive, Vaccinia mCherry inconclusive, HCMV inh -77*, FMDV inh -29%, VACV Venus inh 13µM* and LASV entry inh 10µM*.
CNC(=O)COc1ccccc1C(=O)Nc1ccc2c(c1)oc1ccccc12 was read as Marburg entry inh 21µM*, HCMV inh -69*, FMDV inh 14% and LASV entry inh inconclusive.
C[C@H](CO)N1C[C@H](C)[C@@H](CN(C)C(=O)Nc2ccc(N3CCN(C)CC3)cc2)OCc2cn(nn2)CCCC1=O was read as HCMV inh -2.
For Clc1cccc(-c2ccc(-c3nc4ccccn4c3NCc3ccccc3)cc2)c1 the results were Vaccinia mCherry inconclusive, HCMV inh -80*, FMDV inh -21% and VACV Venus inh inconclusive.
Screening c1ccc2c(c1)CCC[C@H]2C1=NCCN1 returned Marburg entry inh 31%.
O=C(Cc1cccs1)Nc1nc2c(ccc3ccccc32)s1 was read as Marburg entry inh inconclusive, Vaccinia mCherry -20%[1.46 µM], HCMV inh 63, FMDV inh -24%, VACV Venus inh inconclusive and LASV entry inh 7.9µM*.
For Nc1sc(-c2ccccc2)n[n+]1Cc1cccc2cccnc12 the results were Marburg entry inh 6%, HCMV inh -99* and FMDV inh -26%.
`Cc1nn(-c2nccs2)c2c1C(=O)CC(C)(C)C2Br` (configuration not stated) gave Vaccinia mCherry -29%, HCMV inh -70*, FMDV inh 8% and VACV Venus inh inconclusive.
For COc1ccc(N/N=C/c2c(C(=O)O)ccc3ccccc23)cc1 the results were HCMV inh -100* and FMDV inh 5%.
Screening COCC(=O)N1CC(=O)N2[C@@H](CO)[C@H](c3ccc(Br)cc3)[C@@H]2C1 returned HCMV inh 3.
`CCc1cc(C(=O)N2CCCC(C(=O)c3cccc4ccccc34)C2)n(C)n1` (configuration not stated) gave Marburg entry inh inconclusive, Vaccinia mCherry -15%, HCMV inh -60*, FMDV inh inconclusive and VACV Venus inh -23%.
Screening CN(CCO)C(=O)c1cn(C2CCN(Cc3ccc4ccccc4c3)CC2)nn1 returned Vaccinia mCherry -7%, FMDV inh -4% and VACV Venus inh 0%.
For FC(F)Sc1ccc(NC(=S)NC2CCCCC2)cc1 the results were Marburg entry inh -1%, Vaccinia mCherry -29%, HCMV inh 7, FMDV inh 44%, VACV Venus inh -16% and LASV entry inh -3%.
For COc1ccc(NC(=O)C2CC(c3c(F)cccc3Cl)=NO2)cc1 (configuration not stated) the results were HCMV inh -10 and FMDV inh 29%.
For Cc1cc(C)cc(C(=O)NCC(=O)N2CCN(C(c3ccccc3)c3ccccc3)CC2)c1 the results were Marburg entry inh 13µM*, Vaccinia mCherry -29%, HCMV inh 33, FMDV inh 3%, VACV Venus inh -15% and LASV entry inh -20%[46.1 µM].
COc1ccc(-c2nc3ccc([N+](=O)[O-])cc3[nH]2)cc1 was read as Marburg entry inh inconclusive, Vaccinia mCherry -28%, HCMV inh 44, FMDV inh -70%, VACV Venus inh -26% and LASV entry inh 8.9µM*.
`O=[N+]([O-])c1ccc2c(c1)C=CC2` gave Vaccinia mCherry -13% and VACV Venus inh -10%.
`CC(=O)CC1c2ccccc2C=C(c2ccsc2)N1c1ccc(-c2cccs2)cc1` (configuration not stated) gave Vaccinia mCherry 10%, HCMV inh -78*, FMDV inh -12% and VACV Venus inh 11%.
`CCCCCCCCCCCCCCCCOCC(COP(=O)([O-])OCC[N+](C)(C)C)OC` (configuration not stated) gave Vaccinia mCherry -15%[3.33 µM], FMDV inh 2%[6.7 µM] and VACV Venus inh -6%[3.33 µM].
`CCn1c(SCc2cccc(F)c2)nc2c(c1=O)SCC2` gave Marburg entry inh -23%[46.1 µM], Vaccinia mCherry inactive, HCMV inh -60*, FMDV inh inconclusive, VACV Venus inh -8% and LASV entry inh 15%.
`O=c1cc(-c2ccc(O)c(O)c2)oc2ccccc12` gave Vaccinia mCherry inactive, FMDV inh 50% and VACV Venus inh -5%.
CCOc1cc(/C=N/n2nnnc2N)ccc1OCc1c(C)no[n+]1[O-] was read as Marburg entry inh -7%, Vaccinia mCherry inconclusive, HCMV inh -20, FMDV inh inconclusive, VACV Venus inh inconclusive and LASV entry inh 0%.
`COc1ccc(CNC(=O)c2ccccc2[N+](=O)[O-])cc1` gave Marburg entry inh inconclusive, HCMV inh -108*, FMDV inh 7% and LASV entry inh 9%.
CCOC(=O)c1c(C)[nH]c(C)c1S(=O)(=O)N1CCN(c2cc(Cl)ccc2C)CC1 was read as Vaccinia mCherry -29%, HCMV inh -90*, FMDV inh 13%, VACV Venus inh -15% and LASV entry inh -26%[46.1 µM].
Screening O=C(NCCCn1ccnc1)c1ccc(NS(=O)(=O)c2ccc(Cl)c(Cl)c2)cc1 returned Marburg entry inh inconclusive, Vaccinia mCherry -18%, HCMV inh -23, FMDV inh -10%, VACV Venus inh 5% and LASV entry inh -30%.
For Cc1nn(-c2ccccc2)c(C)c1NC(=O)COc1ccc(Br)cc1Cl the results were Marburg entry inh -57%, Vaccinia mCherry -17%, HCMV inh inconclusive, FMDV inh 22µM*, VACV Venus inh -7% and LASV entry inh inconclusive.
For CCc1ccc(NC(=O)C(=O)NCC(c2cccnc2)N2CCN(c3ccc(F)cc3)CC2)cc1 (configuration not stated) the results were Vaccinia mCherry -20%, HCMV inh -13, FMDV inh -30%, VACV Venus inh inconclusive and LASV entry inh -11%[46.1 µM].
Screening O=C(O)c1cc(-c2cccs2)nn1-c1cccc(Cl)c1 returned Marburg entry inh 8%, Vaccinia mCherry inactive, HCMV inh -3, FMDV inh -17%, VACV Venus inh -3% and LASV entry inh 25%.
